PubChem BioAssay
Active and inactive are the calls of the source.

What was measured:
[1] = anti-His antibody binders, primary screen, artefact control for SMM control protein annotation, biochemical, small-molecule microarray, 635 nm fluorescence (AID 1128); conditions: anti-His Alexa647 antibody binding, higher = more signal;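 note: score merges feature fluorescence with signal-to-noise for each printed compound spot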
[2] = tested on: Human papillomavirus type 1a E7 protein (residues 1-88); assay: HPV1a E7 small-molecule binders, primary screen, biochemical, small-molecule microarray, residues 1-88, 635 nm (AID 1129); conditions: small-molecule microarray binding, fluorescence 635 nm; higher = more signal
[3] = target: Focal adhesion kinase 1 (Homo sapiens) (UniProt Q05397); assay: small-molecule microarray binders of FAK, primary screen, biochemical, 635/667 nm fluorescence, BSA, DTT (AID 1130); conditions: PTK2 binding, 635 nm fluorescence, higher = more signal;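 note: composite of spot emission at 667 nm and signal to noise over triplicate slides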
[4] = tested on: Fibrinogen (Alexa647-labelled); assay: fibrinogen binders on compound microarrays, profiling panel, artefact control for SMM control-protein annotation, biochemical, small-molecule microarray, 635/667 nm fluorescence (AID 1131); conditions: fibrinogen-A647 binding fluorescence, higher = more signal;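 note: z-score merges 667 nm fluorescence with per-spot signal-to-noise over triplicate slides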
[5] = target: Follistatin (Homo sapiens) (UniProt P19883); assay: follistatin binders on small-molecule microarrays, primary screen, biochemical, small-molecule microarray, 635/667 nm fluorescence (AID 1132); conditions: FST binding, 635 nm fluorescence, higher = more signal
[6] = target: Fibroblast growth factor 2 (Homo sapiens) (UniProt P09038); assay: FGF2 binders on small-molecule microarrays, primary screen, biochemical, small-molecule microarray, 635/667 nm fluorescence (AID 1133); conditions: small-molecule microarray binding, FGF2, fluorescence 635/667; higher = more signal
[7] = mitochondrial membrane potential change in A549 cells, profiling panel, cell-based, JC-1 fluorescence, basal, 24 h, 100 nL (AID 1138); conditions: higher = more signal;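 note: A549 lung adenocarcinoma cells under basal conditions with no added stimulus; test concentration not given here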
Lefty1 = Lefty1 binders on small-molecule microarrays, primary screen, biochemical, small-molecule microarray, 635/667 nm fluorescence (AID 1139); conditions: small-molecule microarray binding, fluorescence 635/667; higher = more signal
[8] = tested on: wheat germ agglutinin (Triticum aestivum), Alexa647-labelled; assay: wheat germ agglutinin binders on compound microarrays, profiling panel, artefact control for SMM control-protein annotation, biochemical, small-molecule microarray, 635/667 nm fluorescence (AID 1140); conditions: WGA-A647 binding, 635 nm fluorescence, higher = more signal;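 note: score merges 667 nm feature emission with signal to noise over triplicate slides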
[9] = target: Luciferin 4-monooxygenase (Photinus pyralis) (UniProt P08659); assay: firefly luciferase enzyme inhibitors, primary screen, biochemical, luminescence, purified enzyme, 2006 set (AID 1141); conditions: SteadyGlo luminescence, 30 min, higher = more signal, called active from +8 up or from −8 down;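 note: cell-free assay with purified firefly luciferase at 100 ng per well in PBS; test concentration not given here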
Luciferin 4-monooxygenase (Photinus pyralis), sequence (P08659 whole entry, looked up): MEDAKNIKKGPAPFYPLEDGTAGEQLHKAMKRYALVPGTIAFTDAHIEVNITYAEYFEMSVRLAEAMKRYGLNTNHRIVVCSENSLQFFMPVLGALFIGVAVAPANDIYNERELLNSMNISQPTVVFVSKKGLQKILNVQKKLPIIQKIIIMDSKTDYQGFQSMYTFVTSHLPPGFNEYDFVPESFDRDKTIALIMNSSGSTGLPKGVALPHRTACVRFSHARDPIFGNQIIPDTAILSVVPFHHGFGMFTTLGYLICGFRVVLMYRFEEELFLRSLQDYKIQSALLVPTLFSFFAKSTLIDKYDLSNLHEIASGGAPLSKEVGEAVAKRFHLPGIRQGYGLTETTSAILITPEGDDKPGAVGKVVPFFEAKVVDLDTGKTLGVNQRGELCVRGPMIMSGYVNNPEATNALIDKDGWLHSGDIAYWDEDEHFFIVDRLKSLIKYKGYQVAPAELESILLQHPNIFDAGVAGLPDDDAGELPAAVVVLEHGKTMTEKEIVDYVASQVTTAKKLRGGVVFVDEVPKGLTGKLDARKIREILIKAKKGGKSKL

Focal adhesion kinase 1 (Homo sapiens), sequence (Q05397 whole entry, looked up): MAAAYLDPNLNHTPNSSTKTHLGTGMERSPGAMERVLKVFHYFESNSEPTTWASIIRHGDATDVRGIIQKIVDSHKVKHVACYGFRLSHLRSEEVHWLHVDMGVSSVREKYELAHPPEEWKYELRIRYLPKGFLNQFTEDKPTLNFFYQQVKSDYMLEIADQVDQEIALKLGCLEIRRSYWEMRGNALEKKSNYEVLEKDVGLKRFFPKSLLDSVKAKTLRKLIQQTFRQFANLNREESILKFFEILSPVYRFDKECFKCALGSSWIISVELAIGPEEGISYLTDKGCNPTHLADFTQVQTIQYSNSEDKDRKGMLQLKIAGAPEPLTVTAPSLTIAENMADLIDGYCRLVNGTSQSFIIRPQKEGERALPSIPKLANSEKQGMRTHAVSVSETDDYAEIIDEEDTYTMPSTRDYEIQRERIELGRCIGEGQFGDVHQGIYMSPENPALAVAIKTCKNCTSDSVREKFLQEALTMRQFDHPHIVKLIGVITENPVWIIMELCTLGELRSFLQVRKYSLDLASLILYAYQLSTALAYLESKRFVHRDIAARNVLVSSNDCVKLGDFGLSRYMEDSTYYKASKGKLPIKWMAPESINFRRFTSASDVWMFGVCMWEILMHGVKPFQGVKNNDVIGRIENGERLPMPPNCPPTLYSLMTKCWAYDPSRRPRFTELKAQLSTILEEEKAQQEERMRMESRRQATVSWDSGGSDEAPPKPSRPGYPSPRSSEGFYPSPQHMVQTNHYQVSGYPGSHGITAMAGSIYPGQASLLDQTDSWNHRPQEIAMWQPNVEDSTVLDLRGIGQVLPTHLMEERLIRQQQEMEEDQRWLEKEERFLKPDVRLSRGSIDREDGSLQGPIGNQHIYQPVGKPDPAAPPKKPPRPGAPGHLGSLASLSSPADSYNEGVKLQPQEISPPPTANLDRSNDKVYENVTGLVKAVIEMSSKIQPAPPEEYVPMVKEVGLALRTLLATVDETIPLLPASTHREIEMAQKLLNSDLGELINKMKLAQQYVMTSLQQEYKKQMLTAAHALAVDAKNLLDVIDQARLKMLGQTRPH
Fibroblast growth factor 2 (Homo sapiens), sequence (P09038 whole entry, looked up): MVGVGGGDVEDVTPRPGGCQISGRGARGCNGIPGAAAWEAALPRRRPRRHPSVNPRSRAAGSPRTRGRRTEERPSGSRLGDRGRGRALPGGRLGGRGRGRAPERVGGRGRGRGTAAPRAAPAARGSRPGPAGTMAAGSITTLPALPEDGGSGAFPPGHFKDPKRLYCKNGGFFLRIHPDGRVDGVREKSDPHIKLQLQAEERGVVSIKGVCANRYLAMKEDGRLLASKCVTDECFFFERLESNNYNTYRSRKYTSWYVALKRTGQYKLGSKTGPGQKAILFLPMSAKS
Follistatin (Homo sapiens), sequence (P19883 whole entry, looked up): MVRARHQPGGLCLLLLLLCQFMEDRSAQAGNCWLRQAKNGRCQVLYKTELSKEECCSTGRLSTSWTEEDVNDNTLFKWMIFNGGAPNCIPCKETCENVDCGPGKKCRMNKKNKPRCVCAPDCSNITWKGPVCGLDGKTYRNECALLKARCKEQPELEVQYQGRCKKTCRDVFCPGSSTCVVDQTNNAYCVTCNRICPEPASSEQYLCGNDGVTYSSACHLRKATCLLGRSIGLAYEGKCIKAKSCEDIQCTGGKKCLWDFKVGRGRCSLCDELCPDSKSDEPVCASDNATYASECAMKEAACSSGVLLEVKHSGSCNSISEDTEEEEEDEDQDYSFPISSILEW

Compound | composite z-score [1] | composite z-score [2] | composite z-score [3] | composite z-score [4] | composite z-score [5] | composite z-score [6] | z-score [7] | composite z-score (Lefty1) | composite z-score [8] | z-score [9]
CC(C)NC(=O)[C@@]1(C)c2ccccc2C(=O)N(Cc2cc(C(F)(F)F)cc(C(F)(F)F)c2)[C@H]1c1ccc(CO)cc1 | -0.229 | 0.272 | 0.0662 | -0.285 | -0.101 | -0.741 | 1.21 | -0.146 | -0.568 | -0.734 (inactive)
CC(C)=CCCC(C)=CC(O)C1C=CC2C(=O)N(C)C(=O)C2N1Nc1ccccc1 (stereo not given) | 1.17 | 1.21 | 0.832 | 1.03 | 1.38 | 0.709 | 0.797 | 1.08 | 1.22 | 0.15 (inactive)
CC(C)NC(=O)[C@@H]1c2ccccc2C(=O)N(C2Cc3ccccc3C2)[C@H]1c1ccc(CO)cc1 | 1.51 | 1.04 | 0.0815 | 0.445 | 0.351 | 0.162 | 2.54 | -0.0727 | 0.664 | 0.668 (inactive)
C=C(CC1([C@@H](NP(=O)(c2ccccc2)c2ccccc2)[C@H]2C[C@@H]2CCCC)CC1)c1ccccc1 | 0.767 | 1.19 | 0.0976 | 0.746 | 0.132 | 0.0962 | -0.0757 | -0.415 | 0.729 | 2.82 (inactive)
CCOC(=O)C[C@H]1[C@H](OC(=O)c2cc3ccccc3oc2=O)[C@@H](NC(=O)c2ccccc2)c2cc(OCCCO)ccc2N1C(=O)c1ccc2ccccc2n1 | 0.255 | 0.625 | -0.148 | 0.586 | 1.19 | 0.563 | -0.339 | 0.87 | 0.345 | 0.409 (inactive)
C=CCC(OC(C)=O)[C@@H]1[C@@H](N(Cc2ccc(-c3ccccc3)cc2)C(=O)c2cccc3ccccc23)c2cc(OCCCO)ccc2N1C(=O)c1ccc(-c2ccccc2)cc1 (stereo not given in full) | -0.722 | 0.521 | 0.0082 | 0.56 | 0.435 | -0.0136 | 1.68 | -0.111 | 0.556 | -0.52 (inactive)
C[C@@]1([C@@H](NC(=O)c2ccc(-c3ccccc3)cc2)c2ccc(Cl)cc2)C[C@H]1C1CCCCC1 | 2.1 | 1.15 | 0.473 | 0.869 | 0.663 | -0.246 | 0.532 | 0.112 | 0.695 | 0.321 (inactive)
O=C1C[C@@](C(=O)NCCN2CCOCC2)(c2ccc([N+](=O)[O-])cc2)[C@@H](c2ccc(CO)cc2)N1CC12CC3CC(CC(C3)C1)C2 | 2.5 | 1.25 | 0.296 | 0.904 | 1.34 | 1.13 | -0.712 | 0.646 | 1.09 | -0.988 (inactive)
CCC(CC)C(O)C1C=CC2C(=O)NC(=O)C2N1Nc1ccccn1 (stereo not given) | 0.823 | -0.0365 | 0.268 | -0.206 | 0.872 | 0.0277 | 0.693 | -0.0021 | 0.0789 | -0.0791 (inactive)
COc1cccc(-c2cccc(=O)o2)c1 | 0.0707 | -0.0477 | -0.0753 | -0.51 | 0.302 | 0.0278 | -0.376 | -0.198 | 0.143 | -0.0346 (inactive)
COc1ccc(-c2cc3c(c(-c4ccc(Oc5ccccc5)cc4)n2)[Si](C(C)C)(C(C)C)OC3)cn1 | 0.0674 | -0.221 | 0.158 | -0.424 | 0.525 | -0.224 | -0.0734 | 0.278 | -0.12 | 0.223 (inactive)
C=CCC(OC(C)=O)[C@@H]1[C@@H](N(Cc2cc3ccccc3o2)C(=O)c2cccc3ccccc23)c2cc(OCCCO)ccc2N1C(=O)c1ccc(-c2ccccc2)cc1 (stereo not given in full) | -0.202 | 0.0155 | -0.166 | -0.827 | 0.791 | 0.401 | 0.461 | 0.218 | 0.297 | -0.219 (inactive)
CC(C)CNC(=O)[C@@]1(Cc2ccccc2I)c2ccccc2C(=O)N(C2CCCCC2)[C@H]1c1ccc(CO)cc1 | 1.57 | 1 | 0.321 | 0.348 | 0.0932 | 0.99 | 1.57 | -0.104 | 0.84 | 0.258 (inactive)
CC(C)C(=C=CC[C@@H](O)c1ccc(OCCO)cc1)C[C@@H](O)c1ccccn1 | -0.449 | -0.251 | -0.542 | 0.819 | 1.58 | 1.78 | -0.306 | 1.51 | -0.187 | -0.069 (inactive)
[N-]=[N+]=Nc1ccccc1[C@@H]1OC(c2ccc(OCCCO)cc2)=N[C@]1(Cc1ccccc1)C(=O)N1CCOCC1 | 2.31 | 1.19 | 0.142 | 0.862 | 1.26 | 0.749 | 1.53 | 0.0367 | 0.923 | -5.98 (inactive)
CN1C=C(C(=O)OCCS(C)(=O)=O)C(C(=O)OCCS(C)(=O)=O)=CC(c2ccc(CO)cc2)=CC1C1CC1 (stereo not given) | -0.281 | 0.138 | 0.0684 | 0.28 | 0.126 | -0.101 | 1.48 | 0.53 | 0.922 | -1.5 (inactive)
COc1ccc(CCNC(=O)[C@@]2(Sc3ccc(C)cc3)CC(=O)N(C(C)C)[C@@H]2c2ccc(CO)cc2I)cc1 | 0.622 | 0.178 | 0.0367 | 0.144 | -0.147 | -0.172 | 0.968 | -0.979 | -0.258 | -0.436 (inactive)

Compound | composite z-score [1] | composite z-score [2] | composite z-score [3] | composite z-score [4] | composite z-score [5] | composite z-score [6] | z-score [7] | composite z-score (Lefty1) | composite z-score [8] | z-score [9]
C=CC[C@@]12N=C(c3ccc(OCCCO)cc3)O[C@@H]1c1ccccc1N(C)C2=O | 2.16 | 1.23 | 0.338 | 0.363 | 1.52 | 1.62 | 1.26 | 0.283 | 0.65 | -4.19 (inactive)
[N-]=[N+]=Nc1ccccc1[C@@H]1OC(c2ccc(OCCCO)cc2)=N[C@]1(CCS(=O)(=O)c1ccccc1)C(N)=O | 0.712 | 1.23 | 0.203 | 1.02 | 1.28 | 0.423 | -0.995 | -0.411 | 0.881 | -13.5 (active)
CC(=O)n1cc(C(O)C2C=CC3C(=O)N(c4ccccc4)C(=O)C3N2Nc2ccc([N+](=O)[O-])cc2)c2ccccc21 (stereo not given) | 3.33 | 0.981 | 0.457 | 0.916 | 0.347 | -0.105 | -1.02 | -0.719 | 1.45 | 1.08 (inactive)
CC(C)NC(=O)[C@@]1(c2ccc([N+](=O)[O-])cc2)CC(=O)N(C2CCCCC2)[C@@H]1c1ccc(CO)cc1I | -0.0568 | 1.15 | 0.52 | -0.517 | -0.315 | -0.331 | 2.97 | -0.491 | -0.0784 | -1.11 (inactive)
COc1cc2c(cc1O)C(c1cccs1)N(C)CC2 (stereo not given) | -1 | -1.33 | 0.756 | -0.861 | -0.123 | -0.0571 | -0.278 | -0.574 | -1.05 | 0.146 (inactive)
O=C(c1ccccc1)N1C(=O)[C@@]2(Cc3ccccc31)N=C(c1ccc(OCCCO)cc1)O[C@H]2c1ccccc1 | 1.39 | 1.21 | 1.23 | 0.657 | 1.4 | 1.45 | -1.02 | 0.856 | 0.811 | -1.14 (inactive)
COC(=O)[C@@]1(Cc2ccc(F)cc2)[C@H]2c3cc(C(=O)N(C)C)n(Cc4cc(F)c(F)c(F)c4)c3C[C@H]2CN1C(=O)c1ccccc1 | 1.13 | 1.21 | 0.538 | 0.711 | 1.02 | -0.0402 | 0.918 | -0.788 | 0.704 | 2.37 (inactive)
O=C(c1ccccc1)N1C(=O)[C@]2(COC(c3ccc(OCCCO)cc3)=N2)Cc2ccccc21 | 3.28 | 1.2 | 0.628 | 0.988 | 1.4 | 1.1 | -0.345 | 0.443 | 1.12 | -1.19 (inactive)
O=C1NC(=O)C2C1C=CC(C(O)c1cc(C(F)(F)F)cc(C(F)(F)F)c1)N2Nc1ccccn1 (stereo not given) | 0.191 | 0.289 | 0.187 | 0.604 | 0.89 | 0.047 | 0.456 | 0.187 | 0.574 | 0.0198 (inactive)
COc1ccc([Si](C)(C)[C@@H]2[C@@H](CC(=O)N3CCC[C@H]3CO)O[C@]3(C(=O)N(c4ccccc4)c4ccccc43)[C@H]2C)cc1 | 0.806 | 1.22 | 0.472 | 0.94 | 1.1 | 0.642 | -0.228 | 1.01 | 0.2 | 0.659 (inactive)
C[N+](C)(C)CCCCNC(=O)[C@H]1C[C@H]2C(=O)N3CCC[C@H]3C(=O)N2[C@H]1c1cccc(OCCO)c1 | 3.3 | -1.41 | -0.444 | -0.944 | 1.43 | 1.41 | -0.613 | 0.974 | -1.48 | -0.677 (inactive)
O=C1C2C=CC(C(O)c3cccc4ccccc34)N(Nc3ccccc3F)C2C(=O)N1c1ccccc1 (stereo not given) | 1.22 | 1.25 | 0.792 | 1 | 0.829 | -0.276 | -0.968 | 0.345 | 1.4 | 1.24 (inactive)
O=C1C2C=CC(C(O)CCc3ccccc3)N(Nc3ccccc3F)C2C(=O)N1c1ccccc1 (stereo not given) | 1.49 | 1.14 | 1.01 | 0.434 | 1.25 | -0.449 | 0.00533 | 0.0364 | 0.548 | 1.48 (inactive)
C=C[C@H](CO[Si](CC)(CC)CC)N(Cc1ccc(OC(C)=O)c(OC)c1)S(=O)(=O)c1ccc(Br)cc1 | 2.48 | 1.08 | 1.76 | 0.967 | 1.28 | 0.913 | -0.202 | 0.237 | 0.713 | 0.0578 (inactive)
O=C(NCCO)C1=C[C@H](Oc2ccccc2I)[C@@H](O)[C@H](N(Cc2ccco2)C(=O)Cc2ccccc2)C1 | -0.169 | 0.234 | -0.27 | -0.175 | 0.863 | 0.58 | -1.18 | 0.624 | -0.109 | 0.341 (inactive)
CC1(C)[C@@H]2CC(C(O)C3C=CC4C(=O)N(Cc5ccccc5)C(=O)C4N3n3cnnc3)=C[C@H]1C2 (stereo not given in full) | 0.356 | 1.19 | 0.218 | 0.744 | 0.86 | 0.321 | -0.287 | 0.625 | 0.901 | 1.62 (inactive)
[N-]=[N+]=Nc1ccccc1[C@H]1OC(c2ccc(OCCCO)cc2)=N[C@@]1(CCS(=O)(=O)c1ccccc1)C(=O)NCC(O)CO (stereo not given in full) | 1.52 | 0.94 | 0.605 | 1.07 | 1.27 | 0.057 | 0.233 | -0.0179 | 0.914 | -9.88 (active)
